In all, about 220,000 compounds went through this assay and about 2,000 (0.91%) were called active. Another 2% or so got no clear call; they are omitted. Rule as the data show it: inconclusive = inhibition above about 80% without an active follow-up result; inactive = below that; test concentration not stated here. These entries were drawn from the full list. Potency and affinity values are given separately.

The assay is described as follows: M. tuberculosis H37Rv growth inhibitors, H37Rv strain (AID 1626).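 Also: bacteria incubated seven days before Alamar blue readout; 0% = bacteria only wells and 100% = bacteria with antibiotic wells.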 To be noted: active compounds read high, concentration not given here.
The inhibition is the drop in the measured response relative to a control, in per cent. As to `N#Cc1ccc(NC(=O)N2CCC(c3nc4c(nnn4Cc4cccc(Cl)c4)c(=O)[nH]3)CC2)cc1`, the inhibition is 69% (inactive).

For the molecule `O=C(Nc1ccc(F)cc1)N1CCC(c2nc3c(nnn3Cc3cccc(Cl)c3)c(=O)[nH]2)CC1`, the inhibition is 64.2% (inactive).

As for `N/C(=N\OC(=O)CCc1ccccc1)c1ccccc1Cl`, the inhibition is 14.4% (inactive).

For the molecule `COc1cc(CNC(C)(C)CO)cc(Br)c1OCc1ccc(Cl)cc1`, the inhibition is 9.24% (inactive).

Turning to `COc1cc(CNC(C)(C)CO)cc(Br)c1OCc1ccc(Cl)cc1Cl`, the inhibition is 62.5% (inactive).

As to `COC(=O)CCC(=O)OC1(C)C(=O)C2=CN(Cc3ccco3)C(c3ccc(OC)cc3)=CC2=C(Br)C1=O` (stereo unspecified), the inhibition was 1.66% (inactive).

On to `O=C(Nc1ccncc1)c1sc2ccccc2c1Cl`, for which the inhibition was 2.92% (inactive).

`Cc1cnc(NC(=O)c2sc3ccccc3c2Cl)s1`: the inhibition was 3.19% (inactive).

Take `O=C(Nc1nccs1)c1cnccn1`: the inhibition was -1.5% (inactive).

In the case of `CCC(=O)Nc1cccc(C(=O)Nc2nccs2)c1`, the inhibition is 2.64% (inactive).

For the molecule `CCCc1cc(C(=O)Nc2nnc(C)s2)cs1`, the inhibition was 1.88% (inactive).

Consider `O=C(COC(=O)c1ccccn1)Nc1nccs1`, for which the inhibition is -5.49% (inactive).

With `Cc1onc(-c2c(F)cccc2Cl)c1C(=O)Nc1nccs1`, the inhibition is 6.17% (inactive).

For `COC(=O)c1nc(N)sc1-c1ccc(OC)cc1`, the inhibition was -1.47% (inactive).

For the molecule `CCCS(=O)(=O)N1CCN(Cc2ccc([N+](=O)[O-])cc2)CC1`, the inhibition was 5.19% (inactive).

On to `COc1ccc(CNC(=O)COC(=O)c2ccc(Br)cc2)cc1`, for which the inhibition was 5.06% (inactive).

With `CN(C)NC(=O)C(NC(=O)c1ccccc1)C12CC3CC(CC(C3)C1)C2` (stereo unspecified), the inhibition is -4.07% (inactive).

Consider `CCn1c(=O)c(C(=O)CN2CCCc3ccccc32)c(N)n(Cc2ccccc2)c1=O`, for which the inhibition is -5.75% (inactive).

Regarding `COc1ccc(-c2nnc3n2C(C)(C)Cc2cc(OC)c(OC)cc2-3)cc1`, the inhibition was 3.77% (inactive).

For `COc1ccc(NS(=O)(=O)c2ccc(O)c(C(=O)OCC(=O)NC(C)C3CC4CCC3C4)c2)cc1` (stereo unspecified), the inhibition is -0.76% (inactive).

On to `COC(=O)[C@@H](NC(=O)Nc1ccc(OC)cc1)C(C)C`, for which the inhibition was 2.16% (inactive).

Take `CCc1ccc(NC(=O)c2ccccc2Br)cc1`: the inhibition is 6.96% (inactive).

For the molecule `CC(SC1CCCC1)C(=O)NC(C)(C#N)C(C)C` (stereo unspecified), the inhibition is -2.88% (inactive).

In the case of `CC(C)(C)NC(=O)C1CCC(CNc2c(N3CCCCC3)c(=O)c2=O)CC1` (stereo unspecified), the inhibition is -2.67% (inactive).

Take `CCOc1ccc(NC(=O)CN2CCN(CC(=O)Nc3ccc(F)cc3)CC2)cc1`: the inhibition was 9.61% (inactive).

Take `COc1ccc(NC(=O)CN2CCN(C3c4ccccc4-c4ccccc43)CC2)c(OC)c1`: the inhibition was 28.6% (inactive).

For the molecule `CCOc1ccc(NC(=O)CN2CCN(CC(=O)Nc3ccc(F)c(F)c3)CC2)cc1`, the inhibition was 10.7% (inactive).

In the case of `COc1ccc(NC(=O)CN2CCN(C3c4ccccc4-c4ccccc43)CC2)cc1`, the inhibition is 18.1% (inactive).

With `COc1ccc(C(=O)N[C@H](C(=O)OCc2cc(=O)oc3cc(C)ccc23)C(C)C)cc1`, the inhibition is 9.93% (inactive).

As to `Cc1cccc(C)c1OCCCCn1cnc2ccccc2c1=O`, the inhibition was -6.94% (inactive).

Regarding `CCOC(=O)N1CCN(C(=O)CCCn2c(=O)[nH]c3ccccc3c2=O)CC1`, the inhibition was 1.26% (inactive).

In the case of `COC(=O)C1=C(C)NC(C)=C(C(=O)OC)C1C1CC=CCC1` (stereo unspecified), the inhibition is 5.42% (inactive).

For the molecule `Cc1cccn2cc(-c3cccc(NC(=O)c4cccs4)c3)nc12`, the inhibition was 2.98% (inactive).

For the molecule `COc1ccc(-c2cc(C(=O)OC3CCOC3=O)c3ccccc3n2)cc1OC` (stereo unspecified), the inhibition was -3.98% (inactive).

On to `CCOC(=O)N1CCN(C(=O)CSc2ccc(-c3ccccc3OC)nn2)CC1`, for which the inhibition was 3.28% (inactive).

With `COC(=O)c1ccc(Cl)c(S(=O)(=O)N2CCCC2)c1`, the inhibition is 4.58% (inactive).

For `C=C(C)C1Cc2c(C)nn(-c3ccccc3)c2C1` (stereo unspecified), the inhibition was 3.68% (inactive).

`C=C(C)C1Cc2c(C)nn(-c3cccc4ccccc34)c2C1` (stereo unspecified): the inhibition is 13.7% (inactive).

Consider `COc1ccccc1CCc1nnc(CCC(=O)NC(C)Cc2cccnc2)o1` (stereo unspecified), for which the inhibition is 4.51% (inactive).

For the molecule `COc1ccccc1Nc1nnc(SCC(=O)N2CCCC2)s1`, the inhibition was -3.72% (inactive).

On to `O=C(CCC1CCCCC1)NNC(=O)NC12CC3CC(CC(C3)C1)C2`, for which the inhibition was -2.75% (inactive).

`OC(CNCc1ccco1)Cn1c2ccccc2c2ccccc21` (stereo unspecified): the inhibition is 0.42% (inactive).

For the molecule `OC(CNCC1CCCO1)Cn1c2ccc(Br)cc2c2cc(Br)ccc21` (stereo unspecified), the inhibition is 43.1% (inactive).

`O=C(CCc1nnc(Cc2c[nH]c3ccccc23)o1)NC1CCCC1`: the inhibition was -6.46% (inactive).

Turning to `CN(C)S(=O)(=O)c1ccc(NC(=O)CSc2nnnn2C)cc1`, the inhibition was 2.23% (inactive).

As for `Cc1ccc(S(=O)(=O)NC(=O)Nc2cc(C(C)(C)C)on2)cc1`, the inhibition was -7.06% (inactive).

For `Cc1ccc2cc(CCNC(=O)c3cccc([N+](=O)[O-])c3)c(=O)[nH]c2c1`, the inhibition was 2% (inactive).

In the case of `COc1ccc2nc(NC(=O)c3ccc4ncsc4c3)sc2c1`, the inhibition is 8.2% (inactive).

Regarding `COc1ccc(-c2csc(NC(=O)COC(=O)C3=COCCO3)n2)cc1`, the inhibition was 4.53% (inactive).

For `CCc1nnc(NC(=O)c2ccc3ncsc3c2)s1`, the inhibition was -18.6% (inactive).

Consider `COc1ccc(C)c2sc(NC(=O)C3=COCCO3)nc12`, for which the inhibition was 5.95% (inactive).

For the molecule `COc1ccc(OC)c2sc(NC(=O)C3=COCCO3)nc12`, the inhibition is 6.97% (inactive).

For the molecule `Cc1ccnc2nc(C(=O)Nc3nnc(-c4ccc(Cl)cc4)o3)nn12`, the inhibition is -1.12% (inactive).

On to `O=C(COc1ccc(Cl)cc1Cl)Nc1nnc(C2=COCCO2)o1`, for which the inhibition was 1.29% (inactive).

On to `COc1ccc(CCNC(=O)C2=COCCO2)cc1`, for which the inhibition is 0.72% (inactive).

Turning to `COc1ccc(CC2(CO)CCN(Cc3cnn(-c4ccc(F)cc4)c3)CC2)cc1`, the inhibition was -9.12% (inactive).

Take `NC(=O)c1ccccc1NS(=O)(=O)c1ccc2c(c1)OCCO2`: the inhibition is -3.34% (inactive).

Turning to `CN1CCN(c2ccc(Cl)cc2NC(=O)c2ccc(S(=O)(=O)N(C)C)cc2)CC1`, the inhibition was -2.17% (inactive).

With `COc1ccc(C(=O)NC(=S)Nc2cccc(NC(=O)c3ccco3)c2)cc1[N+](=O)[O-]`, the inhibition is 6.53% (inactive).

On to `CCCN1C(=O)c2ccccc2NC1c1ccc(OC)c(CSc2ccccn2)c1` (stereo unspecified), for which the inhibition is -2.45% (inactive).

As for `CCN(CC)S(=O)(=O)c1ccc(/C=C/C(=O)Nc2c(C)n(C)n(-c3ccccc3)c2=O)cc1`, the inhibition is -0.04% (inactive).
